The values that follow come from the OligoGym collection.
Also: reference of the scale not given here.

One assay concerns the target NUP54. Description: pooled miR-30 sensor sort-seq; sequence = guide strand. The following applies: shRNA.
For TATATCTTCTAGATCGTCTTTA, the sensor-assay potency score (higher = more potent) turned out to be 0.519.
Same read-out and setting: in the case of TTCCTGTTTGATTAGGACCTGT it was 0.0888; in that of TACAGATGTAGTTTGATTCTTT, 0.197; in that of TTATATCTTCTAGATCGTCTTT, -0.236.
With TAAATAACAACTTCTGTCTGAT, the sensor-assay potency score (higher = more potent) stood at 0.552.
TACATTTACAGTAAGGGTCTGG: the sensor-assay potency score (higher = more potent) worked out at 0.14.
TAATGTAGTTTGCTGCTGCTGC had a sensor-assay potency score (higher = more potent) of 0.262.
Same read-out and setting: in the case of TAAACCAGTACTAGTTCCCGTT it was -0.284; in that of TTCTAGATCGTCTTTAATGATG, -1.29.
Still for that read-out and setting: in the case of ATAAATAACAACTTCTGTCTGA it was 1.09; in that of TTGTTGTTTCAAATGCTGCTTG, 0.0156.

A further assay concerns the target NUTF2. The assay is described as above. To be noted: shRNA.
Sequence TTTAATAGGAACATCTGGTGGA registered a sensor-assay potency score (higher = more potent) of 0.705.
Consider TTCTCCTTCACTTCTTTGGGTT, for which the sensor-assay potency score (higher = more potent) was -0.477.
For TACAACACAAACTTCTCCCGTC, the sensor-assay potency score (higher = more potent) was 0.549.
For the sequence TTCTTTAATAGGAACATCTGGT, the sensor-assay potency score (higher = more potent) was -0.647.
On to TAATAGGAACATCTGGTGGAAC, for which the sensor-assay potency score (higher = more potent) is -1.27.
Still for that read-out and setting: in the case of TTAATAGGAACATCTGGTGGAA it was -0.0861; in that of TAGTAATGTTGAATGAAGCTGG, 0.656; in that of TTTTGCATTACTTAAGTCTTTC, -0.669.
For the sequence TATCATTATCAAATAACTGGTA, the sensor-assay potency score (higher = more potent) was 0.126.
As to TGCAACTAGTCTAGCATCCAAA, the sensor-assay potency score (higher = more potent) was -1.42.
Regarding TACTAGAGCAACTTGTCAGTAG, the sensor-assay potency score (higher = more potent) is 0.355.

The next assay has as its target NXF3. The description is as above. The following applies: shRNA.
With TTGAACAACTTGATCAGTGTGA, the sensor-assay potency score (higher = more potent) is 0.976.
On the same count and under the same terms, in the case of TTATCTGCTCCACCTTTTCTGA it was -1.35.
For TTGCTCTTCTTTGAACAACTTG, the sensor-assay potency score (higher = more potent) is -0.818.
With TAATTTGGGGAACAATTCCAGG, the sensor-assay potency score (higher = more potent) is -1.33.
Same read-out and setting: in the case of TTCATAGTGAAACTCAACTGGG it was -0.55; in that of AATCTTGCCACTGACATTCTTC, -0.451; in that of TGCATCTCCATCTTGCTGCTGA, -0.136.
Same read-out and setting: in the case of TTGACAAAGATTGATATCTTTT it was -1.25; in that of TGCTCTTCTTTGAACAACTTGA, -0.684.
TTCTTCAACATCTCAGATCCAA gave a sensor-assay potency score (higher = more potent) of 0.0512.
TTACAGGTTGGTAACCTCTTGT displayed a sensor-assay potency score (higher = more potent) of 0.125.
On the same count and under the same terms, in the case of TTTTCTGACTTCAGCTCCCTGT it was -0.506.

A further assay deals with NXF5. The assay is described as above. The following applies: shRNA.
For the sequence TCTTTCAGTGATCTTCAGGGTG, the sensor-assay potency score (higher = more potent) was -0.168.
On to TACATAGGCAGACTGGTCCGAG, for which the sensor-assay potency score (higher = more potent) was -0.391.
Regarding TTTCTTTCAGTGATCTTCAGGG, the sensor-assay potency score (higher = more potent) was 0.16.
As for TTGAAGTACTTGCACAAGTTGC, the sensor-assay potency score (higher = more potent) was -0.882.
TTTTGTGTGCTTTAGCAGCTTC yielded a sensor-assay potency score (higher = more potent) of 0.239.
TACAGTTTGTTGTTGCACAAGT: the sensor-assay potency score (higher = more potent) was -0.398.
